This is a sample that favours compounds with a hit; in the whole collection about 12% have one here.
Lmaj promast: inhibitors of Leishmania major promastigote growth; 200,000 compounds, 9% hits; Leishmania major promastigotes, resazurin fluorescence viability; inhibition, % at 10 µM; in the data active means inhibition above about 50%;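 further: promastigotes grown with compound for 44 hours at 28 °C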
ROMK mod: modulators of human ROMK potassium channel; AID 1918; 130,000 compounds, 2% hits; Tet-inducible ROMK, thallium flux fluorescence; actives lie on both sides; P48048; B-score at 10 µM;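 active means signal ratio slope over the read window, or its plate-corrected B-score, at least 3 SD from the plate mean, either direction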;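 further: B-score of the F/F0 ratio slope over 7 to 12 s after thallium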
Insulin prom inh: TRM-6 insulin promoter activity inhibition; TRM-6 cells (human fetal islet line), insulin promoter-eGFP reporter, imaging; reporter expression induced with tamoxifen; inhibition, % at 2 µM; 130,000 compounds, 0.9% hits;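 active means inhibition above the mean plus 3 SD, with well images judged a real hit on visual review, cut at about 60% in these data, passing the limit was not always enough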
Insulin prom up: MIN6 insulin promoter up-regulation; MIN6 insulin promoter-GFP reporter, high-content imaging; stronger effect = higher value; z-score at 5 µM; 190,000 compounds, 0.3% hits;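 active means z-score above 3 at 5 µM with at least 500 cells counted in the well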
Cl transport mod: modulates chloride dependent transport by human KCC2 | B-score of Tl+ flux slope (higher = more flux/activation; lower = inhibition) at 10 µM | 190,000 compounds, 2.2% hits | KCC2 cells, thallium flux FluoZin-2 fluorescence;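 active means thallium flux slope and its plate-corrected score both differing from the plate sample mean at a set confidence after two filtering rounds, in either direction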;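 further: slope of fluorescence scaled to starting intensity during 10 to 20 s after thallium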
Target sequence (Q9H2X9 whole entry, looked up): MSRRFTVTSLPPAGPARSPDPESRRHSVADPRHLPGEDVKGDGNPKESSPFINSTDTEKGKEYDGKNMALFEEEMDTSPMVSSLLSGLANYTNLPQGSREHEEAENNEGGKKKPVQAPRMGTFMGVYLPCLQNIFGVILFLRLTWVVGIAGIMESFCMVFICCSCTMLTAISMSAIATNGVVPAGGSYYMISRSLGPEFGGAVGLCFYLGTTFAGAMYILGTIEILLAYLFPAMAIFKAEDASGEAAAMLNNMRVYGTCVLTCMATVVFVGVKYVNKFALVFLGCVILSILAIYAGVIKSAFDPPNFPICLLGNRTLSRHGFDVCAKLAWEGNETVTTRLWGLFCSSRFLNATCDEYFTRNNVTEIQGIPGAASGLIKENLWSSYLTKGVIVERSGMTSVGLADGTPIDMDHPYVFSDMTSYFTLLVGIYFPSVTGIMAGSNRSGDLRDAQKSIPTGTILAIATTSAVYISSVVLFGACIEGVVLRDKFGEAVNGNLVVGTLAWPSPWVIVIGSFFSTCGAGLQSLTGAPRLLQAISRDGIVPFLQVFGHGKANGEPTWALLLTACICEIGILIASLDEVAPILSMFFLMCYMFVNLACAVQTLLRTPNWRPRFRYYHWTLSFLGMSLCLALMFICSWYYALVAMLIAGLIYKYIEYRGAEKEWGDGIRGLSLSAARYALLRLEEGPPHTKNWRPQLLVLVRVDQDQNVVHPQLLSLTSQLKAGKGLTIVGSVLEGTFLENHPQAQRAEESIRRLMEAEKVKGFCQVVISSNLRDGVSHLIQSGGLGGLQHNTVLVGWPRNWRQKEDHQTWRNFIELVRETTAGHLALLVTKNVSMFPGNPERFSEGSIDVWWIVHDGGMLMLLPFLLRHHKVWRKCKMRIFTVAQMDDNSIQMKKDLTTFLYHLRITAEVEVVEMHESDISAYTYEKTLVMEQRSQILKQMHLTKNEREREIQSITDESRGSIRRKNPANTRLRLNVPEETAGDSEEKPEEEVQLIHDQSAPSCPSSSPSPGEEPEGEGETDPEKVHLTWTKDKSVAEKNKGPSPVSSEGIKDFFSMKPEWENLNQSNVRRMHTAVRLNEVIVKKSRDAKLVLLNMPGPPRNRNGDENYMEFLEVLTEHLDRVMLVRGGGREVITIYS
WT yeast gro inh: growth inhibition of WT yeast, mitochondrial fusion screen; mitochondrial fusion phenotypic screen, WT strain; inhibition, % at 10 µM; 190,000 compounds, 2.1% hits; AID 1362; in the data active means inhibition above about 58%; tested in S. cerevisiae
Active calls of the source: *.

For O=[N+]([O-])c1cc2c(cc1/C=N/n1cnnc1)OCO2 the results were Lmaj promast 4, Insulin prom up 0.04, Cl transport mod -0.1 and WT yeast gro inh -1.
Screening O=C1NC2(CCC3(CC2)OCCO3)NN1c1ccc(Cl)cc1 returned Lmaj promast 14, Insulin prom inh -8, Insulin prom up -0.62, Cl transport mod 0.37 and WT yeast gro inh 34.
Screening COc1ccc(CCNC(=O)Cc2cccs2)cc1 returned Lmaj promast 56*, ROMK mod 1, Insulin prom inh 7, Insulin prom up -0.09, Cl transport mod 0.043 and WT yeast gro inh -12.
C#CCSc1nc2ccccc2n1C(=O)c1ccc(S(=O)(=O)N2CCCCC2)cc1 was read as Lmaj promast -3, ROMK mod -0.72, Insulin prom inh 76*, Insulin prom up -0.14, Cl transport mod 0.24 and WT yeast gro inh 0.
`Cc1noc(/C=C/N(C)C)c1S(=O)(=O)N1CCCC(C(=O)NC2CCCCC2)C1` (centres undefined) gave Lmaj promast -3, Cl transport mod -0.012 and WT yeast gro inh 9.
`Cc1cc(S(=O)(=O)N2CCCC2)ccc1OCC(=O)N1CCOCC1` gave Lmaj promast -8, ROMK mod 1.3, Insulin prom inh 78*, Insulin prom up -0.13, Cl transport mod 1.4 and WT yeast gro inh -15.
For O=C(Nc1cccc(F)c1)c1ccc(Br)o1 the results were Lmaj promast 68*, ROMK mod 0.015, Insulin prom inh -27, Insulin prom up 0.83, Cl transport mod 0.34 and WT yeast gro inh -2.
Screening CCC(Oc1ccccc1)C(=O)O/N=C(\N)c1ccc(OC)c(OC)c1 (centres undefined) returned Lmaj promast 32, Insulin prom inh -31, Insulin prom up -0.18, Cl transport mod 0.51 and WT yeast gro inh 9.
`O=S(=O)(c1ccc(Cl)cc1)c1snnc1-c1ccccc1` gave Lmaj promast 100*, ROMK mod 0.0033, Insulin prom inh 3, Insulin prom up 0.31, Cl transport mod -0.055 and WT yeast gro inh 34.
For Cc1c2cnn(-c3ccccc3)c(=O)c2c(C)n1CCCC(=O)N1CCN(c2ncccn2)CC1 the results were Lmaj promast -7, Insulin prom inh -50, Insulin prom up -1.1, Cl transport mod 0.84 and WT yeast gro inh 26.
Screening Cc1ccc(CN2CCN(CCCc3ccccc3)CC2CCO)cc1 (centres undefined) returned Lmaj promast 87*, ROMK mod -1.6, Insulin prom up 0.72, Cl transport mod -0.19 and WT yeast gro inh 24.
For O=C(CP(=O)(c1ccccc1)c1ccccc1)N/N=C/c1cc(Br)cc(Br)c1O the results were Lmaj promast -10, Insulin prom up -0.85, Cl transport mod -0.85 and WT yeast gro inh -22.
CCC(=O)Nc1ccnc(-c2cccnc2)n1 was read as Lmaj promast 0, Insulin prom inh 0, Cl transport mod 2.1 and WT yeast gro inh 20.
`COCCN1C=C(C(=O)OC)C(c2ccc(OC)c(OC)c2)C(C(=O)OC)=C1` gave Lmaj promast 3, ROMK mod 0.44, Insulin prom inh 71*, Insulin prom up 1.1 and WT yeast gro inh 1.
For COc1ccc(C(c2c(C)[nH]n(C(N)=S)c2=O)C(C#N)C#N)cc1 (centres undefined) the results were Lmaj promast 94*, ROMK mod -3, Insulin prom inh 19, Cl transport mod 0.084 and WT yeast gro inh 1.
COc1ccc(S(=O)(=O)N2CCCCC2)cc1NC(=O)c1ccc([N+](=O)[O-])o1 was read as Lmaj promast 90*, ROMK mod 0.1, Insulin prom up -0.06, Cl transport mod -0.037 and WT yeast gro inh -6.
`Fc1ccc(CSc2ncnc3sc4c(c23)CCCC4)cc1` gave Lmaj promast 1, Insulin prom inh 24, Insulin prom up -0.44, Cl transport mod 1.4 and WT yeast gro inh 11.
CCCCCCc1nc2ccccc2c(=O)n1NC(=O)c1c(O)c2cccc3c2n(c1=O)CCC3 was read as Lmaj promast 4, ROMK mod 0.23, Insulin prom inh -31, Cl transport mod 0.46 and WT yeast gro inh 65*.
`CC(=O)NC1C(Oc2ccccc2C)OC2COC(c3ccco3)OC2C1O` (centres undefined) gave Lmaj promast 2, Insulin prom up 1, Cl transport mod 0.18 and WT yeast gro inh -7.
O=C(Nc1ccccc1SCC1CSc2nc3ccccc3c(=O)n21)c1cccc(Cl)c1 (centres undefined) was read as Lmaj promast -3, Insulin prom inh -83, Insulin prom up -0.97, Cl transport mod -0.79 and WT yeast gro inh 14.
Screening COC(=O)c1c(-c2ccc(OC)c(OC)c2)csc1N returned Lmaj promast -7, Insulin prom inh 80*, Insulin prom up 0.83 and WT yeast gro inh -9.
Screening O=C(O)c1cccnc1 returned Lmaj promast -7, Insulin prom inh 27, Cl transport mod -0.016 and WT yeast gro inh -9.
COc1ccc(C2c3ccc4ccccc4c3Oc3ncn(CCN4CCOCC4)c(=N)c32)cc1 (centres undefined) was read as Lmaj promast 100*, Insulin prom inh 3, Insulin prom up -1.2, Cl transport mod -0.036 and WT yeast gro inh -23.
`O=C(N/N=C/c1ccsc1)c1ccc2ccccc2n1` gave Lmaj promast -1, ROMK mod 0.8, Insulin prom up 0.07, Cl transport mod -0.56 and WT yeast gro inh -9.
O=C(Oc1ccccc1/C=C\C(=O)c1cc2ccccc2o1)c1ccccc1 was read as Lmaj promast 92*, ROMK mod 1.5, Insulin prom inh 30, Insulin prom up 0.88, Cl transport mod 0.14 and WT yeast gro inh 34.
`O=C(N/N=C/c1cccc(C(F)(F)F)c1)c1ccc(O)cc1` gave Lmaj promast 5, ROMK mod -0.25, Insulin prom up -0.1, Cl transport mod -1.1 and WT yeast gro inh -2.
For COc1ccc(-n2nnnc2SCc2nc3ccccc3s2)cc1 the results were Lmaj promast 0, ROMK mod 0.017, Insulin prom inh 22, Insulin prom up 0.81, Cl transport mod -0.071 and WT yeast gro inh 7.
`O=c1c(Cl)c(N2CCN(c3ccc(F)cc3)CC2)cnn1C12CC3CC(CC(C3)C1)C2` gave Lmaj promast 62*, Insulin prom inh 31, Insulin prom up 0.1, Cl transport mod -4.5 and WT yeast gro inh 56.
